MRP resist rev – reverses drug resistance mediated by MRP. H69AR cells + 2 uM doxorubicin, CellTiter-Glo, 72 h. differential viability (reversal), % at 10 µM. 85,000 tested, 0.04% active. AID 602;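 active = viability drop by adding the cancer drug above about 55%, with treated viability meeting a 40% cutoff, limit read from the data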;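 also: larger differential means the compound sensitizes cells more to doxorubicin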
MRP1 act – activates MRP-1; AID 799; viability increase, % at 10 µM; H69AR cells + doxorubicin, viability rescue, CellTiter-Glo; 140,000 tested, 0.61% active;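 active = viability gain under doxorubicin at or above a set limit, the compound median plus 3 SD, cut at about 4.7% in these data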;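 also: MRP-1 overexpressing cells given doxorubicin 25 µM after compound pretreatment; 18-22 h compound pretreatment then 72 h with doxorubicin before readout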
Candida biofilm – kills Candida albicans biofilms. C. albicans biofilm + clotrimazole, Alamar Blue. 85,000 tested, 0.14% active. AID 834. inhibition, % at 6 µM;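 active = inhibition above 20%; inactive = inhibition below 20%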;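 also: preformed 24 hr biofilms exposed to compound for 48 hr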
Smad3 FoxH1 inh – Smad3 (human) transcription factor binding inhibition. P84022. TR-FRET Smad3/Dy647-FoxH1 peptide binding, europium anti-His. inhibition, % at 25 µM. 88,000 tested, 0.29% active. AID 630;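 active = compounds that reduce the energy-transfer binding signal between the protein and its labelled peptide by more than half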
Target sequence (P84022 whole entry, looked up): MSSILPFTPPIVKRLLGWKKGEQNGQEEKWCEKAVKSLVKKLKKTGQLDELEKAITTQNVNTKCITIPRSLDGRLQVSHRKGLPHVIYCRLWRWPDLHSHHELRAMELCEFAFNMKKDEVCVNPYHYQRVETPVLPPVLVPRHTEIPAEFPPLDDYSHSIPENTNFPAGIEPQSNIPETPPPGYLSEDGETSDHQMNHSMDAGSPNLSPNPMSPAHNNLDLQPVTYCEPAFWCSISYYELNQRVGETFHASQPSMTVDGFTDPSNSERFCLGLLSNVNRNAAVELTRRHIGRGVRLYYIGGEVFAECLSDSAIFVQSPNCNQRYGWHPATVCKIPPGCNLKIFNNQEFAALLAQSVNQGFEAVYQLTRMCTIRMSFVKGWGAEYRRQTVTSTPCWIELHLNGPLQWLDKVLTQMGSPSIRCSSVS
Large screens that a line does not name were inactive; [ ] = another dose, or the depositor's remark. Most compounds without a hit are left out; they make up all but 0.83% or so of the library.

Cn1ncc2c(Cl)ncnc21	none (no result: MRP resist rev, MRP1 act, Candida biofilm)
COc1ccc(C(=O)N/N=C2\C(=O)c3c(C)cc(C)cc3CC2(C)C)cc1	none (no result: MRP resist rev, MRP1 act, Candida biofilm)
CN(C)C[C@@H](O)c1ccc(Cl)c2ccccc12	none (no result: MRP resist rev, MRP1 act, Candida biofilm)
Cc1ccc(N2CCN(CCC(=O)O)CC2)cc1	none (no result: MRP resist rev, MRP1 act, Candida biofilm)
Cc1cc(C)c(NC(=O)c2sc3nc4c(cc3c2N)C(=O)CC(C)(C)C4)c(C)c1	MRP1 act 5.4 (no result: MRP resist rev, Candida biofilm, Smad3 FoxH1 inh)
CN1CCC[C@H](C(=O)OCC(=O)[C@]2(O)CC[C@@H]3[C@H]4CCC5=CC(=O)CC[C@@]5(C)[C@@H]4[C@@H](O)C[C@]32C)C1	none (no result: MRP resist rev, MRP1 act, Candida biofilm)
CCCCn1c(NC(=O)c2ccccc2Cl)c(C#N)c2nc3ccccc3nc21	Smad3 FoxH1 inh 79.8
COc1ccc(CN(CC(=O)NCC2CCCO2)C(=O)CNS(=O)(=O)c2ccc(C)cc2)cc1 (stereo not drawn)	none
COc1ccc(S(=O)(=O)NCc2cn3c(C)csc3n2)cc1F	Candida biofilm 21.3
O=C(NC(=S)Nc1nc(-c2ccccc2)cs1)c1cncc(Br)c1	MRP1 act 6.8 (no result: MRP resist rev, Candida biofilm, Smad3 FoxH1 inh)
Cc1cccc(OCc2nnc(SCC(=O)N3c4ccccc4Sc4ccc(Cl)cc43)o2)c1	none (no result: MRP resist rev, Candida biofilm, Smad3 FoxH1 inh)
O=C(O)C/C(=C/c1ccccc1)C(=O)O	none (no result: MRP resist rev, MRP1 act, Candida biofilm)
O=C(O)/C=C\C(=O)NC1CCCCC1	MRP1 act 29 (no result: MRP resist rev, Candida biofilm, Smad3 FoxH1 inh)
CC12CCC(O)CC1=CCC1C2CCC2(C)C1CCC21CCC(=O)O1 (stereo not drawn)	none (no result: MRP resist rev, Candida biofilm, Smad3 FoxH1 inh)
CC(=O)O[C@@H]1CC[C@]2(C)C(=C[C@H]([C@@H]3C=C4C[C@@H](OC(C)=O)CC[C@]4(C)C4=C3[C@@H]3C[C@@H]5O[C@@]6(CC[C@H](C)CO6)[C@@H](C)[C@@H]5[C@@]3(C)CC4)C3=C2CC[C@@]2(C)[C@@H]4[C@@H](C)[C@]5(CC[C@H](C)CO5)O[C@@H]4C[C@H]32)C1	none (no result: MRP resist rev, MRP1 act, Candida biofilm)
Nn1c(SCC(=O)Nc2ccccc2F)nc2ccccc2c1=O	MRP1 act 8.8
COc1cc(CNC(=O)c2cccc(COc3ccc(Cl)cc3)c2)cc(OC)c1	MRP1 act 4.8 (no result: MRP resist rev, Candida biofilm, Smad3 FoxH1 inh)
Cc1ccc(NC(=O)COC(=O)c2ccc3c(c2)NC(=O)C2CCCN32)cc1 (stereo not drawn)	none
Cc1cccc(C)c1N=Cc1c(O)n(-c2nccs2)c(=O)c2ccccc12	MRP1 act 6.2 (no result: MRP resist rev, Candida biofilm, Smad3 FoxH1 inh)
Clc1cccc(Cl)c1C(Nc1nncs1)Nc1nncs1	none (no result: MRP resist rev, MRP1 act, Candida biofilm)
NC(N)=NC(N)=Nc1ccccc1 (tested in a mixture with another compound)	Smad3 FoxH1 inh 60 (no result: MRP resist rev, MRP1 act, Candida biofilm)
O=C(O)c1ccc(CNCc2ccccc2)cc1	none (no result: MRP resist rev, MRP1 act, Candida biofilm)
CCN(CC)c1c(-c2ccccc2)c2cc(C)ccc2[nH]c1=O	Smad3 FoxH1 inh 50[fluorescence artefact?]
COc1cccc(C=Nc2cc(C)cc(C)c2)c1O	none (no result: MRP resist rev, Candida biofilm, Smad3 FoxH1 inh)
O=C(C1Cc2ccccc2CN1S(=O)(=O)c1ccc(F)cc1)N1CCCCCC1 (stereo not drawn)	Smad3 FoxH1 inh 77[fluorescence artefact?]
Cn1nnnc1SCc1csc(Nc2ccccc2)n1	none (no result: Candida biofilm)
CCc1ccc(-c2csc(NC(=O)Oc3ccccc3)n2)cc1	MRP1 act 12.9 (no result: MRP resist rev, Candida biofilm, Smad3 FoxH1 inh)
O=[N+]([O-])c1cc(Cc2cc([N+](=O)[O-])c3cccnc3c2O)c(O)c2ncccc12	Smad3 FoxH1 inh 99.3 (no result: MRP resist rev, MRP1 act, Candida biofilm)
CC(C)C(=O)NC(c1ccccc1)c1cc([N+](=O)[O-])c2cccnc2c1O (stereo not drawn)	none (no result: MRP resist rev, Candida biofilm, Smad3 FoxH1 inh)
COc1ccccc1N1CCN(C(=O)COc2ccc(Cl)cc2)CC1	MRP1 act 6.6
NNC(=O)CCc1ccc2ccc3ccccc3c2c1	none (no result: MRP resist rev, MRP1 act, Candida biofilm)
O=C(NC(=S)Nc1ccccc1N1CCOCC1)c1ccco1	none (no result: MRP resist rev, Candida biofilm, Smad3 FoxH1 inh)
c1ccc2c(CN3CCN(Cc4c[nH]c5ccccc45)CC3)c[nH]c2c1	none (no result: MRP resist rev, MRP1 act, Candida biofilm)
CC(C)CNC(=O)c1cccc(NC(=O)Cc2ccc(Br)cc2)c1	MRP1 act 6.2 (no result: MRP resist rev, Candida biofilm, Smad3 FoxH1 inh)
CN1CCC[C@H]1c1cccnc1.O=C(O)c1ccccc1O.O=C([OH2+])c1ccccc1O.O=C([OH2+])c1ccccc1O.O=C([OH2+])c1ccccc1O.[Cu]	Smad3 FoxH1 inh 96.8 (no result: MRP resist rev, MRP1 act, Candida biofilm)
CCCCNC(=O)c1c(N)n(/N=C/c2ccccn2)c2nc3ccccc3nc12	none (no result: MRP resist rev, Candida biofilm, Smad3 FoxH1 inh)
O=C(COc1ccc(Cl)cc1)N1CCN(S(=O)(=O)c2ccccc2)CC1	MRP1 act 5.1
COc1ccc(C2c3c(oc4ccccc4c3=O)C(=O)N2CC2CCCO2)cc1 (stereo not drawn)	none
CC(C)CNC(=O)c1c(N)n(/N=C/c2ccccn2)c2nc3ccccc3nc12	MRP1 act 5.1
Nc1ncnc2nc(-c3ccc(C[P+](c4ccccc4)(c4ccccc4)c4ccccc4)cc3)[nH]c12	none (no result: MRP resist rev, MRP1 act, Candida biofilm)
COc1cccc(/C=N/N2C(=O)CSC2=S)c1O	MRP1 act 8.0 (no result: MRP resist rev, Candida biofilm, Smad3 FoxH1 inh)
CCCCCCOC(=O)c1ccc(NC(=O)c2cc(OC)c(OC)c(OC)c2Br)cc1	MRP1 act 4.9 (no result: MRP resist rev, Candida biofilm, Smad3 FoxH1 inh)
COc1cc(/C=C(\C#N)c2ccccn2)ccc1OCc1ccccc1Cl	MRP1 act 5.9 (no result: MRP resist rev, Candida biofilm, Smad3 FoxH1 inh)
NC(N)=NC(N)=Nc1c(F)c(F)c(F)c(F)c1F	Smad3 FoxH1 inh 55.8 (no result: MRP resist rev, MRP1 act, Candida biofilm)
COC(=O)c1ccc2c(c1)NC(=O)C1CCCN21 (stereo not drawn)	Smad3 FoxH1 inh 55.9[fluorescence artefact?]
Cc1ccc2[nH]c(=O)c(CNS(=O)(=O)c3ccccc3)c(-c3ccccc3)c2c1	none (no result: MRP resist rev, Candida biofilm, Smad3 FoxH1 inh)
O=S(=O)(O)[C@@H](c1ccccc1)[C@@H](O)c1ccccc1	none (no result: MRP resist rev, MRP1 act, Candida biofilm)
COc1cccc(/C=N/NC(=O)C(=O)N2CCCC2)c1O	MRP1 act 5.4 (no result: MRP resist rev, Candida biofilm, Smad3 FoxH1 inh)

Screening results (PubChem)
